Results filed as inconclusive are left out. Entries that show only a call come without a potency. A number with no mark means an inactive call. Calls of active or inactive are those of the source. Calls come from the whole dose curve; as a rule, active = well fitted cell-killing curve with a large enough effect; inconclusive = small, poorly fitted or top-dose-only effect, or effect the other way; inactive = flat fitted curve, though single readings scatter.
The compounds below were run on PA-1 (assay: Primary qHTS to identify gynecologic anti-cancer compounds using libraries of approved drugs and bioactive compounds (AID 1345084; note: nearly all actives have a fitted effect of over 55% in size)). Settings: Gynecologic cancer cell panel viability, ATPlite luminescence, 48 h; series mostly up to 57.5 µM.
Summary of the method: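 Five-point cytotoxicity, 48 h drug exposure at 37 C, 5% CO2, on cells seeded 16 h beforehand. ATP content read by ATPlite luminescence.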
In the case of `CC(=O)c1c(C)cc(O)cc1O[C@@H]1O[C@H](CO)[C@@H](O)[C@H](O)[C@H]1O`, the Potency is reported as “inactive”.
In the case of `CC1CC(O)CC(C)(C)C1(O)CCO` (stereo not drawn), the Potency is reported as “inactive”.
For `C(#Cc1cccc(CN2CCOCC2)c1)CCN1CCCCC1`, the Potency was “inactive”.
In the case of `COC(=O)[C@]12C(=O)C(C)=C(O)[C@@]1(C)C(C)=CC1[C@@]34CC[C@@H](OC(C)=O)C(C)(C)C3[C@H](C[C@]12C)OC4=O` (stereo partly drawn), the Potency is reported as “inactive”.
In the case of `CC(=O)C1CCC2(C)C3=C(CCC12C)C1(C)CCC(=O)C(C)(C)C1CC3` (stereo not drawn), the Potency is reported as “inactive”.
In the case of `N#Cc1ccnc(N2C(=O)CC[C@H]2C(=O)N(c2cncc(F)c2)[C@H](C(=O)NC2CC(F)(F)C2)c2ccccc2Cl)c1`, the Potency is reported as “inactive”.
In the case of `CC(C)CNC(=O)/C=C/CCCCc1ccc2c(c1)OCO2`, the Potency is reported as “inactive”.
With `O=C(c1ccccn1)c1cnn2c(-c3ccncc3)ccnc12` the Potency was “inactive”.
`C=CC(C)(O)CC/C=C(/C)C(=O)OC1C(OC2OCC(OC3OC(CO)C(O)C(O)C3O)C(OC3OCC(O)C(OC4OC(C)C(O)C(O)C4O)C3O)C2O)COC(OC(=O)C23CCC(C)(C)CC2C2=CCC4C5(C)CCC(OC6OC(CO)C(OC7OC(CO)C(O)C(OC8OCC(O)C(O)C8O)C7O)C(O)C6O)C(C)(C)C5CCC4(C)C2(C)CC3O)C1O` (stereo not drawn) gave an activity change, negative = cytotoxicity of 6.35% [at 6.55 µM].
For `Nc1ncnc2c1ncn2[C@H]1CCCO1`, the Potency was “inactive”.
`Clc1ccc2c(c1)C1=NCCN1c1c(-c3noc(C4CC4)n3)ncn1-2` was tested, and the Potency was “inactive”.
In the case of `C[C@@H]1O[C@@H](O[C@H]2[C@H](O)[C@@H](C(=O)O)O[C@@H](O[C@H]3CC[C@@]4(C)C(CC[C@]5(C)C4CC=C4C6CC(C)(C)CC[C@]6(C(=O)O)CC[C@]45C)C3(C)C)[C@@H]2O[C@@H]2O[C@H](CO)[C@@H](O)[C@H](O)[C@H]2O)[C@H](O)[C@H](O)[C@H]1O` (stereo partly drawn), the activity change, negative = cytotoxicity is reported as -11.5% [at 11.6 µM].
In the case of `C=CC1(C)CC(O)C2(CCC3C(C)(C(=O)O)CCCC3(C)C2=O)C1` (stereo not drawn), the Potency is reported as “inactive”.
`C=CC(C)(O)CC/C=C(\C)C(=O)OC1CC2(C(=O)O)CCC3(C)C(=CCC4C5(C)CCC(OC6OC(COC7OCC(O)C(O)C7O)C(O)C(OC7OCC(O)C(O)C7O)C6OC6OC(CO)C(O)C(O)C6OC6OCC(O)C(O)C6O)C(C)(C)C5CCC43C)C2CC1(C)C` (stereo not drawn) gave an activity change, negative = cytotoxicity of 9.33% [at 6.55 µM].
In the case of `O=C(/C=C/c1ccc(O)cc1)OCC1=CC2OC(=O)C3=CO[C@@H](O[C@@H]4O[C@H](CO)[C@@H](O)[C@H](O)[C@H]4O)[C@H]1[C@@H]32` (stereo partly drawn), the Potency is reported as “inactive”.
`CC1OC(OC2C(CO)OC(OCC3OC(OC(=O)C45CCC(C)(C)CC4C4=CCC6C7(C)CCC(OC8OC(C(=O)O)C(O)C(OC9OC(CO)C(O)C(O)C9O)C8O)C(C)(C)C7CCC6(C)C4(C)CC5)C(O)C(O)C3O)C(O)C2O)C(O)C(O)C1O` (stereo not drawn) gave an activity change, negative = cytotoxicity of 14.3% [at 6.55 µM].
`COc1ccc2c3c1O[C@H]1C[C@@H](O)C=C[C@@]31CCN(C)C2` was tested, and the Potency was “inactive”.
Work on `O=C(OCc1cccc(O)c1O[C@@H]1O[C@H](CO)[C@@H](O)[C@H](O)[C@H]1O)C1(O)C(=O)C2C=CC1C1C=CC(=O)C(O)(C(=O)OCc3cccc(O)c3O[C@@H]3O[C@H](CO)[C@@H](O)[C@H](O)[C@H]3O)C21` (stereo partly drawn) yielded an activity change, negative = cytotoxicity of -3.46% [at 11.6 µM].
In the case of `NC(=O)[C@H]1CCCCc2c1[nH]c1ccc(Cl)cc21`, the Potency is reported as “inactive”.
`CCOC(=O)Nc1nc2ccccc2[nH]1` was tested, and the Potency was “inactive”.
In the case of `CC1CCCC2OC2C(=O)c2c(O)cc(O)cc2CC(=O)O1` (stereo not drawn), the Potency is reported as “inactive”.
With `Cc1c(N2C(=O)c3ccc(C(=O)O)cc3C2=O)c(=O)n(-c2ccccc2)n1C` the Potency was “inactive”.
`C[C@@H]1CC[C@]2(C(=O)O)CC[C@]3(C(=O)O)C(=CCC4[C@@]5(C)CC[C@H](O[C@@H]6O[C@@H](C)[C@H](O[C@@H]7O[C@H](CO)[C@@H](O)[C@H](O)[C@H]7O)[C@@H](O)[C@H]6O)C(C)(C)C5CC[C@]43C)C2[C@H]1C` (stereo partly drawn) was tested, and the Potency was “inactive”.
`COC1C2=C(COC2=O)C2(C)CCCC(C)(CO)C2C1OC(=O)c1ccccc1` (stereo not drawn) was tested, and the Potency was “inactive”.
With `O=C(O[C@@H]1O[C@H](CO)[C@@H](O)[C@H](O)[C@H]1O)c1c(O)cc(O)cc1/C=C/c1ccccc1` the Potency was “inactive”.
`C=C1CC/C=C(/CO)C(=O)C[C@@H]2[C@@H]1CC2(C)C` was tested, and the Potency was “inactive”.
With `CC1CCC2C(C)(C)C(O)CCC2(C)C12Cc1c(O)cc3c(c1O2)C(N)=NC3` (stereo not drawn) the Potency was “inactive”.
For `COc1cc(C(=O)OC[C@H]2O[C@H](O[C@@]3(CO)O[C@@H](CO)[C@H](O)[C@H]3O)[C@H](O)[C@@H](O)[C@@H]2O)ccc1O`, the Potency was “inactive”.
